The whole screen tested about 71,000 compounds, of which about 1,800 (2.5%) were called active. Entries that show only a call come without a potency. Inconclusive results (about 26%) are left out. The sample holds actives, similar compounds and a random draw of the others, so the mix is not that of the screen. A number with no mark means an inactive call. Calls come from the whole dose curve; as a rule, active = well fitted activation curve with a large enough effect in the signal ratio, with a control signal flat (not every such curve was filed as active); inconclusive = small, poorly fitted or top-dose-only effect, or effect the other way, or a change in a side signal; inactive = flat fitted curve, though single readings scatter; the % refers to the signal ratio.
Assay: Cell signaling CRE-BLA (Fsk stim)
Settings: CHO CRE-bla reporter (cAMP response element driving beta-lactamase), forskolin EC10, beta-lactamase ratio; series mostly up to 38.2 µM
Source text: NIH Molecular Libraries Screening Centers Network [MLSCN]
NIH Chemical Genomics Center [NCGC]
Assay Provider: Marshall W. Nirenberg, U.S. National heart lung & blood institute
Memories persist for different lengths of time, from seconds or minutes to a lifetime. There are two kinds of memory: short-term memory (STM) and long-term memory (LTM). STM lasts for minutes to hours, which maybe mediated by modifications of molecules involved in synaptic functions. LTM lasts for days or longer, and may be due to the formation of new synapses or restructuring of existing synapses. LTM, but not STM, requires gene transcription and synthesis of proteins. CREB (cyclic-AMP Responsive Element Binding Protein) is one of the candidates plays an important role for enhancement of some types of LTM. CREB, a family of transcription factors, regulates the transcription of genes containing cAMP Responsive Elements (CRE). CRE is a nucleotide sequence often found in the promoter regions of genes that are binding sites for CREB.
Using a beta-lactamase reporter-gene under control of cAMP responsive element, a cell-based assay [CellSensor(TM) CRE-bla CHO developed by Invitrogen Corp.] was used to measure forskolin-induced signaling. Library compounds were measured for their ability to modulate positively or negatively the action of EC10 NKH 477, a water soluble forskolin, on reporter gene activity. Compounds were screened in a titration series in 1536-well format. Positive and negative modulators were identified based on the AC50 values derived from the screening data.
NCGC Assay Protocol Summary
2000 cells/5uL in Opti-MEM medium containing 0.5% dialyzed FBS, 0.1 mM NEAA, 1 mM sodium pyruvate and 10 mM HEPES was dispensed into 1536-well plates and cells were cultured at 37 degrees Celsius overnight. […] And then the plates were incubated at 37 degrees Celsius for 3 hours. 1 uL of CCF4-dye mixture was added to each well. After incubated at room temperature for 2 hours the plates were measured on an EnVision plate reader at Excitation 405nm, Emission1=460nm and Emission 2=530nm. The %Activity was determined from the ratio of 460nm/530nm.
Keywords: NIH Roadmap, MLSCN, MLSMR, qHTS, NCGC, CRE, beta-lactamase reporter-gene assay.
With O=C1c2ccccc2-c2ncnc3c(N4CCOCC4)cc(N4CCOCC4)c1c23 the Potency was 2.51 µM (active).
With CCNc1ncc2ncc(=O)n(Cc3cccc(OC)c3)c2n1 the Potency was “inactive”.
With COc1ccc(-c2csc(N3CCN(Cc4ccc5c(c4)OCO5)CC3)n2)cc1 the Potency was “inactive”.
For Cc1cccc(NC(=O)COc2ccc(Br)cc2C)n1, the Potency was “inactive”.
For CCCc1nc2ccccc2c(C(=O)OCc2nnc(-c3cc(OC)c(OC)c(OC)c3)o2)c1CC, the Potency was 0.501 µM (active).
For CCCCNC(=O)CSc1nccn1Cc1ccccc1, the Potency was “inactive”.
With O=C1c2cccnc2C(=O)N1Cc1cccs1 the Potency was “inactive”.
For C=C(C)Cn1c(SCC(=O)NCc2ccco2)nc2sc3c(c2c1=O)CCC3, the Potency was “inactive”.
For COc1ccccc1N1CCN(C(=O)c2cn(-c3ccccc3)nc2-c2cccnc2)CC1, the Potency was “inactive”.
With O=C(CN1CCN(C2CCCCC2)CC1)Nc1ccccc1N1CCCCC1 the Potency was “inactive”.
For CCC[C@@H]1C[C@@]1(CCC)[C@@H](NC(=O)c1ccccc1)c1ccc(C(=O)OC)cc1, the Potency was “inactive”.
With Cc1ccc(NC(=O)CSc2nnc(-c3cnccn3)n2Cc2ccco2)cc1C the Potency was “inactive”.
With CCCCCCCCCCCC(=O)O the Potency was “inactive”.
With CS(=O)(=O)N1CCN(C(=O)Cc2ccccc2)CC1 the Potency was “inactive”.
For CC(C)CC1(C(=O)NCc2ccccn2)C=CCN1C(=O)c1ccccc1 (centres undefined), the Potency was “inactive”.
For CCn1c(=N)c(S(=O)(=O)c2ccc(F)cc2)cc2c(=O)n3ccccc3nc21, the Potency was 2 µM (active).
In the case of COCCOC(=O)C1=C(C)NC(=O)CC1c1cc2c(cc1Br)OCO2 (centres undefined), the Potency is reported as “inactive”.
In the case of Cc1nc2nc(SCC(=O)NCc3ccco3)nn2c(C)c1Cc1ccccc1, the Potency is reported as “inactive”.
With COc1cc(-c2nn3c(-c4cccc(C)c4)nnc3s2)cc(OC)c1OC the Potency was 1.58 µM (active).
With O=S(N1CCCCCC1)C12CC3CC(CC(C3)C1)C2 (centres undefined) the Potency was “inactive”.
With CCOc1ccc(Cn2c(SCCCCC#N)nc3c2c(=O)n(C)c(=O)n3C)cc1OCC the Potency was 10 µM (active).
In the case of O=P(O)(CN1CCCCC1)CN1CCCCC1, the Potency is reported as “inactive”.
COC(CCN(C)C)(c1ccccc1)c1ccccc1 gave an activity change, negative = inhibition of -22.8% [at 7.6 µM].
In the case of COC(=O)[C@@]1(Cc2ccc(OC)cc2)[C@H]2c3cc(C(=O)N4CCCC4)n(Cc4ccc(OC(F)(F)F)cc4)c3C[C@H]2CN1C(=O)c1ccccc1, the Potency is reported as “inactive”.
In the case of Cc1ccnc(SCCn2c(N(C)Cc3ccccc3)nc3c2c(=O)n(C)c(=O)n3C)n1, the Potency is reported as “inactive”.
For COc1ccc(CNc2ncncc2-c2ccccc2OC)c(OC)c1, the Potency was “inactive”.
With Cc1ccc2c(NC(=O)C3CC3)cccc2n1 the Potency was “inactive”.
With COc1ccccc1CCn1c(=O)c(-c2cn(C)c3ccccc23)nc2cncnc21 the Potency was 0.398 µM (active).
In the case of Cc1ccc(C(=O)OCC(=O)NCc2ccc3c(c2)OCO3)s1, the Potency is reported as “inactive”.
In the case of c1ccc(-n2ncc(-c3nn[nH]n3)n2)cc1, the Potency is reported as “inactive”.
In the case of O=C(Nc1ccccc1N1CCN(C(=O)c2ccccc2)CC1)c1ccc2c(c1)OCO2, the Potency is reported as “inactive”.
With CCn1cc(C(=O)N2CCN(C3CCCCC3)CC2)c2cc(OC)c(OC)cc2c1=O the Potency was 10 µM (active).
For COC(=O)[C@H]1C[C@@H]1[C@H](NC(=O)Oc1ccc(F)cc1)c1ccccc1, the Potency was “inactive”.
For CCOC(=O)c1cnc(-n2nc(C)cc2C)nc1-n1nc(C)cc1C, the Potency was “inactive”.
For CCc1cccc(C)c1NC(=O)CSc1nnc(-c2ccco2)n1N, the Potency was “inactive”.
With CC(=O)c1ccc(Oc2cc(C)nc(-n3nc(C)cc3C)n2)cc1 the Potency was 7.94 µM (active).
For Cc1cccc(-n2nc3c(c2NC(=O)c2ccc(Br)o2)CSC3)c1C, the Potency was “inactive”.
With COc1ccccc1NC(=O)C1=C(C)NC2=C(C(=O)CCC2)C1c1ccc(C)o1 (centres undefined) the Potency was “inactive”.
With COc1ccc(CCN=C2SCC(=O)N2C)cc1OC the Potency was “inactive”.
With CCCCC/C=C/C=C/C=O the Potency was “inactive”.
In the case of CCOC(=O)N1CCN(C(=O)c2cc3c(-c4ccc(Cl)cc4)nn(C)c3s2)CC1, the Potency is reported as “inactive”.
With COc1ccc(-n2nnc3c(=O)n(CC(=O)OCc4ccccc4)cnc32)cc1 the Potency was “inactive”.
For COc1ccc(Oc2ncc3nc(-c4ccc(F)cc4)c(=O)n(C)c3n2)cc1, the Potency was “inactive”.
In the case of CN1CCN(c2cc(=O)n(-c3ccc(Cl)cc3)c(=O)[nH]2)CC1, the Potency is reported as “inactive”.
In the case of Cc1ccc(N2C(=O)CC(NCc3ccc4c(c3)OCO4)C2=O)cc1Cl (centres undefined), the Potency is reported as “inactive”.
For O=C(Nc1ccccc1N1CCN(c2ccccc2)CC1)c1cccc(F)c1, the Potency was “inactive”.
For Cc1nc(SC(C)C)[nH]c(=O)c1Cc1ccccc1, the Potency was “inactive”.
With O=C(O)CC(C(=O)O)C(CC(=O)O)C(=O)O (centres undefined) the Potency was “inactive”.
With CC1CCCC(N2CCN(C(=O)c3ccc(F)cc3)CC2)C1 (centres undefined) the Potency was “inactive”.
In the case of C=C(C)C1CC=C(C)C(O)C1 (centres undefined), the Potency is reported as “inactive”.
In the case of CCOC(=O)C1CCc2nc3ccccc3c(=O)n21 (centres undefined), the Potency is reported as “inactive”.
For CCOC(=O)c1cnc(-n2nc(C)cc2C)nc1Nc1cccc(C(C)=O)c1, the Potency was “inactive”.
With O=C1C(C=NCC2CCCO2)=C(O)c2ccccc21 (centres undefined) the activity change, negative = inhibition was 12.5% [at 7.6 µM].
With CC1CN(Cc2nc3c(c(=O)n(C)c(=O)n3C)n2Cc2cccc(Cl)c2)CC(C)O1 (centres undefined) the Potency was “inactive”.
For CC(C)OC(=O)CN1C(=O)c2ccccc2C1=O, the Potency was “inactive”.
With Cc1cc(NC(=O)CN2CCCCC2C)nc2c1c(=O)oc1ccccc12 (centres undefined) the Potency was “inactive”.
In the case of Cn1c(-c2ccc(C(=O)c3ccccc3)s2)nc2ccccc21, the Potency is reported as 2 µM (active).
With C=CCn1c(CC(=O)Nc2cccc(OC)c2)nnc1SCC(=O)NC1CCCCC1 the Potency was “inactive”.
For COc1ccc(OC)c(NC(=O)CSc2nc(N)c(-c3ccccc3)c(=O)[nH]2)c1, the Potency was 12.6 µM (active).
In the case of COc1ccc(-n2nnc3c(=O)n(CC(=O)N4CCC(Cc5ccccc5)CC4)cnc32)cc1, the Potency is reported as “inactive”.
In the case of CCOc1ccc(C(=O)Nc2cc(OC)ccc2OC)cc1, the Potency is reported as “inactive”.
In the case of Cc1nc(SCC(=O)Nc2cc(C)on2)c2c3c(sc2n1)CCCC3, the Potency is reported as 2.51 µM (active).
With C#CCNc1nc(C(C)C)nc2c1nnn2Cc1ccccc1F the Potency was 10 µM (active).
With COc1ccc(OC)c2[nH]c(=O)c(CCNC(=O)C(C)(C)C)cc12 the Potency was “inactive”.
In the case of C=CCn1c2ccccc2c2nnc(SC(CC)C(=O)Nc3nc(C)c(C(=O)OCC)s3)nc21 (centres undefined), the Potency is reported as 1.26 µM (active).
For c1ccc(CNc2ncncc2-c2cccnc2)cc1, the Potency was “inactive”.
In the case of CCOC(=O)c1cc2ccccc2nc1C, the Potency is reported as “inactive”.
In the case of Cc1ccccc1NC(=O)CNc1ccccc1N1CCCCC1, the Potency is reported as “inactive”.
With CCOC(=O)NCc1ccc2c(c1)OCO2 the Potency was “inactive”.

— PubChem BioAssay AID662 (National Center for Advancing Translational Sciences (NCATS), 2007)
Potency is the fitted concentration of half-maximal effect.
